{"source": "PubChem BioAssay AID1511", "about": "(Johns Hopkins Ion Channel Center, 2009)", "note": "Screen size: about 310,000 compounds; about 1,600 (0.52%) were called active. Many of the other results were omitted from the sample, so actives are more common in it than they were. A number with no mark means an inactive call.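 How the source made its calls: active means activation above the mean of controls blocked by dofetilide plus 5 SD; inactive means the rest.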"}
{"target": "Voltage-gated inwardly rectifying potassium channel KCNH2 (Homo sapiens) (UniProt Q12809)", "sequence (Q12809 whole entry, looked up)": "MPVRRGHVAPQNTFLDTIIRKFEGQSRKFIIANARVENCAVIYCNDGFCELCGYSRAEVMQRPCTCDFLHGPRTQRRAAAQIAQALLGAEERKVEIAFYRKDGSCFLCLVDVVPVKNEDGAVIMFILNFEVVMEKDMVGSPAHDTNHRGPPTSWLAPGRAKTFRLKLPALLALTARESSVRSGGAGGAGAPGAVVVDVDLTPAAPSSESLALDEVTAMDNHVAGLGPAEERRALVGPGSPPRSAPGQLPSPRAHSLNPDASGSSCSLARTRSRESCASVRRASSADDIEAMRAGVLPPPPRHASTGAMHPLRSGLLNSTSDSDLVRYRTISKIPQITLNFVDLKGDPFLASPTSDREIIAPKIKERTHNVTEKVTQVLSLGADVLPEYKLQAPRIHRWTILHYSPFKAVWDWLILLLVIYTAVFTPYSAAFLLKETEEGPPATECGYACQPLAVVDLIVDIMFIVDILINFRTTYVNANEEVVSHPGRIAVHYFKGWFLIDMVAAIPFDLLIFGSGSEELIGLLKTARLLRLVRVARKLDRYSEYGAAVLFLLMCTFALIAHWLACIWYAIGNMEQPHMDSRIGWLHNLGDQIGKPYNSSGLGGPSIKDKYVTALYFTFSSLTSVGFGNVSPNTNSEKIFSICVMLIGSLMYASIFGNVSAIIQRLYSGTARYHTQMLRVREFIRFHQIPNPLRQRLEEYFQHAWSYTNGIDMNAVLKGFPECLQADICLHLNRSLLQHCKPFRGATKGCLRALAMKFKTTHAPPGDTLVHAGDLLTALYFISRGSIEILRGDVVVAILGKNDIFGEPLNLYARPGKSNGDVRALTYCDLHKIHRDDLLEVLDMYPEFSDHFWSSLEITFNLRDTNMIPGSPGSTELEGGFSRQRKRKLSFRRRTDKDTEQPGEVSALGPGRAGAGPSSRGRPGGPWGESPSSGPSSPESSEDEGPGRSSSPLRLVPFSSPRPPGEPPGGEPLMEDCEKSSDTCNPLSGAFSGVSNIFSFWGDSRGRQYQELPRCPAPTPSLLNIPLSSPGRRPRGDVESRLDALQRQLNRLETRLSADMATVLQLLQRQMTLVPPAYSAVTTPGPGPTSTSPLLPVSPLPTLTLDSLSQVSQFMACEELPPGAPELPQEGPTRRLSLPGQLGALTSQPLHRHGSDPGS", "test": "hERG rescue from dofetilide block, primary screen, cell-based, CHO-hERG, FluxOR thallium flux, dofetilide IC70 (AID 1511);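 further: thallium influx through hERG after potassium depolarization seen as dye fluorescence rise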", "conditions": "dofetilide IC70 present, at 10 µM, active compounds read high"}
{"smiles": "CSc1cccc(NC(=O)CN2C(=O)COc3ccc(S(=O)(=O)N4CCOCC4)cc32)c1", "activation (rescue from dofetilide block), less the hit threshold": "-8.66%"}
{"smiles": "CC(C)C(=O)Nc1nnc(Sc2ccc(N(C)C)cc2)s1", "activation (rescue from dofetilide block), less the hit threshold": "-6.31%"}
{"smiles": "CC(C)(C)c1cc(P(=O)(c2ccccc2)c2ccccc2)ccc1O", "activation (rescue from dofetilide block), less the hit threshold": "-11.2%"}
{"smiles": "CCc1ccc(NC(=O)C(=O)N/N=C(\\C)CC(=O)NCCOC)cc1", "activation (rescue from dofetilide block), less the hit threshold": "6.83% (active)"}
{"smiles": "Cc1ccc(NC(=O)Nc2cccnc2)cc1", "activation (rescue from dofetilide block), less the hit threshold": "-1.84%"}
{"smiles": "Cc1cc(C(=O)NCCc2ccc(Cl)cc2)c(C)o1", "activation (rescue from dofetilide block), less the hit threshold": "-9.03%"}
{"smiles": "O=C1CCN(CCc2ccccc2)CCN1CCOc1ccccc1", "activation (rescue from dofetilide block), less the hit threshold": "-5.23%"}
{"smiles": "CN(C)c1cc(N)c2ccccc2n1", "note": "(tested in a mixture with another compound)", "activation (rescue from dofetilide block), less the hit threshold": "5% (active)"}
{"smiles": "COc1ccc(CCNC(=O)CSCc2ccc(Br)cc2)cc1OC", "activation (rescue from dofetilide block), less the hit threshold": "-9.1%"}
{"smiles": "COc1cc(NS(=O)(=O)c2ccc3ccccc3c2)c2ncccc2c1", "activation (rescue from dofetilide block), less the hit threshold": "5.48% (active)"}
{"smiles": "O=c1oc2ccccc2cc1-c1cn(-c2ccccc2)c(=S)[nH]1", "activation (rescue from dofetilide block), less the hit threshold": "-6.67%"}
{"smiles": "CCOC(=O)c1c(C)oc2cc(Sc3ccccc3)c(O)c(O)c12", "activation (rescue from dofetilide block), less the hit threshold": "-5.84%"}
{"smiles": "Nc1nc(SCC(=O)N2CCN(S(=O)(=O)c3ccc(Cl)cc3)CC2)n[nH]1", "activation (rescue from dofetilide block), less the hit threshold": "-4.93%"}
{"smiles": "COc1ccc(CCNC(=O)NS(=O)(=O)c2ccc(C)cc2)cc1OC", "activation (rescue from dofetilide block), less the hit threshold": "0.48%"}
{"smiles": "Cc1cc(C)c2c(=O)[nH]c(SCC(=O)Nc3ccc(Br)cc3)nc2n1", "activation (rescue from dofetilide block), less the hit threshold": "-11.1%"}
{"smiles": "O=C(OCC(=O)N1CCN(C(=O)c2ccco2)CC1)c1cccc(O)c1", "activation (rescue from dofetilide block), less the hit threshold": "-4%"}
{"smiles": "CC(N=Cc1nc(-c2ccccc2)oc1O)c1ccccc1", "note": "(centres undefined)", "activation (rescue from dofetilide block), less the hit threshold": "-4.74%"}
{"smiles": "Cc1ccc(NC(=S)NC2CCCC2)cc1", "activation (rescue from dofetilide block), less the hit threshold": "4.71% (active)"}
{"smiles": "N#Cc1cccc(CN2CCC(=O)N(CCO)CC2)c1", "activation (rescue from dofetilide block), less the hit threshold": "1.97%"}
{"smiles": "CC(=O)N1CCc2cc(Br)cc(S(=O)(=O)CCC(=O)Nc3c(C)n(C)n(-c4ccccc4)c3=O)c21", "activation (rescue from dofetilide block), less the hit threshold": "-18%"}
{"smiles": "FC(F)(F)Oc1ccc(NC(=S)NCc2ccccc2)cc1", "activation (rescue from dofetilide block), less the hit threshold": "-9.66%"}
{"smiles": "COc1ccc(C2(O)C(=O)Nc3ccccc32)cc1", "note": "(centres undefined)", "activation (rescue from dofetilide block), less the hit threshold": "4.63% (active)"}
{"smiles": "O=C(CSc1nnc(-c2ccccc2O)o1)NC1CCCCC1", "activation (rescue from dofetilide block), less the hit threshold": "-7.03%"}
{"smiles": "O=C(COC(=O)c1cc(S(=O)(=O)N2CCCCC2)ccc1Cl)NCc1ccco1", "activation (rescue from dofetilide block), less the hit threshold": "-13.9%"}
{"smiles": "CCOc1ccc(CCN2C(=O)c3cccnc3C2=O)cc1OCC", "activation (rescue from dofetilide block), less the hit threshold": "-5.29%"}
{"smiles": "Cc1nn(CC2CC2)c(=O)n1N(C)c1ncc(C(F)(F)F)cc1Cl", "activation (rescue from dofetilide block), less the hit threshold": "-8.88%"}
{"smiles": "NC(=O)Cc1ccc2c(c1)[nH]c1ccccc12", "activation (rescue from dofetilide block), less the hit threshold": "-8.6%"}
{"smiles": "NC(=O)COc1ccc(C23CC4CC(CC(C4)C2)C3)cc1", "activation (rescue from dofetilide block), less the hit threshold": "-4.82%"}
{"smiles": "COC(=O)C(C)N=Cc1ccccc1", "note": "(centres undefined)", "activation (rescue from dofetilide block), less the hit threshold": "-14%"}
{"smiles": "CC(C)c1ccc2c(c1)c(SC(C)(C)C)c(CC(C)(C)C(=O)O)n2Cc1ccc(Cl)cc1", "activation (rescue from dofetilide block), less the hit threshold": "26.6% (active)"}
{"smiles": "O=C(COC(=O)c1ccccc1NC(=O)c1ccco1)Nc1ccc2c(c1)OC(F)(F)O2", "activation (rescue from dofetilide block), less the hit threshold": "-13.6%"}
{"smiles": "NS(=O)(=O)c1ccc(CNC(=O)c2ccc(Cl)cc2[N+](=O)[O-])cc1", "activation (rescue from dofetilide block), less the hit threshold": "-2.96%"}
{"smiles": "COc1ccc(CNC(=O)[C@@H]2CC=C[C@@H]3CCN(C4CC4)C(=O)[C@@H]32)cc1", "activation (rescue from dofetilide block), less the hit threshold": "-7.13%"}
{"smiles": "NS(=O)(=O)c1cccc(NC(=O)CC23CC4CC(CC(Br)(C4)C2)C3)c1", "activation (rescue from dofetilide block), less the hit threshold": "-7.94%"}
{"smiles": "S=c1ccc2ccccc2[nH]1", "activation (rescue from dofetilide block), less the hit threshold": "-11.4%"}
{"smiles": "Cc1cccc(NC(=S)NCCN(C2CCCCC2)C2CCCC2)c1", "activation (rescue from dofetilide block), less the hit threshold": "-7.92%"}
{"smiles": "O=c1[nH]c(/C=C\\c2cccc(C(F)(F)F)c2)nc(O)c1[N+](=O)[O-]", "activation (rescue from dofetilide block), less the hit threshold": "-0.14%"}
{"smiles": "Cc1cccc(C)c1NC(=O)CCS(=O)(=O)c1cccc2nsnc12", "activation (rescue from dofetilide block), less the hit threshold": "-5.88%"}
{"smiles": "CCOC(=O)C1=C(C)Nc2sc(C(=O)c3ccc(Br)cc3)c(N)c2C1c1ccc(C(=O)OC)cc1", "note": "(centres undefined)", "activation (rescue from dofetilide block), less the hit threshold": "-8.23%"}
{"smiles": "NC1=NN(c2cccc(C(=O)O)c2)C(=O)C1", "activation (rescue from dofetilide block), less the hit threshold": "-7.19%"}
{"smiles": "CSc1ncccc1C(=O)Nc1nc2ccc(F)cc2s1", "activation (rescue from dofetilide block), less the hit threshold": "-5.7%"}
{"smiles": "Cc1cccc(NC(=O)c2ccc3ccccc3n2)n1", "activation (rescue from dofetilide block), less the hit threshold": "-1.08%"}
{"smiles": "CCOC(=O)C(=CNc1cccc(C)n1)C(=O)OCC", "activation (rescue from dofetilide block), less the hit threshold": "5.91% (active)"}
{"smiles": "CC(C)c1nc2ccc(C(=O)O)cc2[nH]1", "activation (rescue from dofetilide block), less the hit threshold": "-0.43%"}
{"smiles": "CC1(C)Cc2cccc(OCC(=O)Nc3nccs3)c2O1", "activation (rescue from dofetilide block), less the hit threshold": "7.68% (active)"}
{"smiles": "Cc1ccc(NC(=O)CCC(=O)c2ccc(Br)cc2)cc1", "activation (rescue from dofetilide block), less the hit threshold": "1.34%"}
{"smiles": "CN(c1ccccc1)S(=O)(=O)c1cc(C(=O)OCC(=O)N2CCN(C(=O)c3ccco3)CC2)ccc1Cl", "activation (rescue from dofetilide block), less the hit threshold": "5.23% (active)"}
{"smiles": "CCc1ccc(NC(=O)COC(=O)c2cccs2)cc1", "activation (rescue from dofetilide block), less the hit threshold": "-2.35%"}
{"smiles": "O=c1c2ccccc2ncn1CCCCOc1ccccc1F", "activation (rescue from dofetilide block), less the hit threshold": "-7.18%"}
